Values joined by “and” are separate entries in the source; they are usually repeats but may differ in a detail not shown here. Equal values may be shown once. Compounds without any hit were thinned out: in the full panel of roughly 79,000, 15% have a hit. The source holds several records for some structures; these can differ, active in one and inactive in another. Active and inactive are the calls of the source. Cut-off read from the data, not from the text of the source: active = growth inhibition above about 70%; inactive = the rest.
Test: NCI Yeast Anticancer Drug Screen. Data for the sgs1 mgt1 strain (AID 161);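 note: 0% = growth of cultures given vehicle only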
Details: S. cerevisiae sgs1 mgt1 strain, stronger effect = higher value
Description: Growth inhibition of yeast strains with defined genetic alterations is measured as a screen for potential anti-cancer activity. Selected strains with alterations in DNA damage repair or cell cycle control were exposed to compounds and growth inhibition was measured relative to vehicle treated controls. The strain used in this assay is sgs1 mgt1

[1] = at 5.0 µM (retest, dose inferred, filed as 0.5)
[2] = at 50.0 µM (retest, dose inferred, filed as 5.0)

For `COc1ccc(C2N(Cc3ccc(N(CCCl)CCCl)cc3C)CCCN2Cc2ccc(N(CCCl)CCCl)cc2C)cc1`, which growth inhibition [1] is on record?
The growth inhibition was 3% (inactive).

And the growth inhibition [2]?
Its growth inhibition is 99% (active).

And the growth inhibition (at 50.0 µM)?
The growth inhibition was 99% (active).

Which results are given for `CC[C@@]1(O)CC(OC2CC(N3CCOCC3)C(O)C(C)O2)c2c(O)c3c(c(O)c2[C@H]1O)C(=O)c1cccc(O)c1C3=O` (some centres not stated)?
growth inhibition [1]: 63% (inactive); growth inhibition [2]: 99% (active); growth inhibition (at 50.0 µM): 49.4% (inactive)

Which growth inhibition [1] does the source give for `CCC(=O)C(CCN1CCC2(CCCc3ccccc32)CC1)(c1ccccc1)c1ccccc1` here?
The growth inhibition was 3% (inactive).

What about the growth inhibition [2] of the same compound?
Its growth inhibition is 93% (active).

What about the growth inhibition (at 50.0 µM) of the same compound?
Its growth inhibition is 97.8% (active).

For `COC(=O)C(CCCN=C(N)N[N+](=O)[O-])NC(=O)c1ccc2c(c1O)C(=O)c1ccccc1C2=O` (configuration not stated), which growth inhibition [1] is on record?
Its growth inhibition is 6% (inactive).

What about the growth inhibition [2] of the same compound?
Its growth inhibition is 18% (inactive).

What about the growth inhibition (at 50.0 µM) of the same compound?
The growth inhibition was 68.6% (inactive).

What does the source list for `C[CH2][Pb]([CH2]C)([CH2]C)[n]1cnc2ccccc21`?
growth inhibition [1]: 5% (inactive); growth inhibition [2]: 97% (active); growth inhibition (at 50.0 µM): 82.2% (active)

What does the source list for `O=S(=O)(O)c1ccc(Cl)cc1.[Cd]`?
growth inhibition [1]: 23% (inactive); growth inhibition [2]: 53% (inactive); growth inhibition (at 50.0 µM): 50.5% (inactive)

With `O=C(O)C1C2C=CC(C2)C1c1ccccc1` (configuration not stated) as the compound, how does the growth inhibition [1] read?
The growth inhibition was -3% (inactive).

And the growth inhibition [2]?
Its growth inhibition is 3% (inactive).

And the growth inhibition (at 50.0 µM)?
The growth inhibition was 7% (inactive) and -6.6% (inactive).

For `CC(O[Si](c1ccccc1)(c1ccccc1)C(C)(C)C)[C@H](NC(=O)OC(C)(C)C)C(=O)O` (some centres not stated), which growth inhibition [1] is on record?
Its growth inhibition is 13% (inactive).

And the growth inhibition [2]?
The growth inhibition was 47% (inactive).

And the growth inhibition (at 50.0 µM)?
The growth inhibition was 88% (active).

For `C/C(=N\O)C(CN(C)C)C(c1ccccc1)c1c(O)c2ccccc2oc1=O` (configuration not stated), which growth inhibition [1] is on record?
Its growth inhibition is 15% (inactive).

What about the growth inhibition [2] of the same compound?
The growth inhibition was 15% (inactive).

What about the growth inhibition (at 50.0 µM) of the same compound?
The growth inhibition was 82.2% (active).

What does the source list for `CC(=O)NC1C(S[As](C)C)OC(COC(C)=O)C(OC(C)=O)C1OC(C)=O` (configuration not stated)?
growth inhibition [1]: 21% (inactive); growth inhibition [2]: 54% (inactive); growth inhibition (at 50.0 µM): 88.5% (active)

With `N#CC(C#N)=Cc1cccc([N+](=O)[O-])c1` as the compound, how does the growth inhibition [1] read?
The growth inhibition was 13% (inactive).

What about the growth inhibition [2] of the same compound?
The growth inhibition was 84% (active).

What about the growth inhibition (at 50.0 µM) of the same compound?
The growth inhibition was -24.4% (inactive) and 99.2% (active).

For `Cc1ccc2c[c]1[Hg][CH2]COS2(=O)=O`, which growth inhibition [1] is on record?
Its growth inhibition is 48% (inactive).

What about the growth inhibition [2] of the same compound?
The growth inhibition was 99% (active).

What about the growth inhibition (at 50.0 µM) of the same compound?
The growth inhibition was 97.5% (active).

Which growth inhibition [1] does the source give for `S=P(Nc1ccccc1)(Nc1ccccc1)Oc1ccccc1` here?
Its growth inhibition is -4% (inactive).

And the growth inhibition [2]?
The growth inhibition was 98% (active).

What about the growth inhibition (at 50.0 µM) of the same compound?
Its growth inhibition is 99.2% (active).

With `CCCCCCCCCCCCCCCCCC[N+](C)(C)C` as the compound, how does the growth inhibition [1] read?
Its growth inhibition is 99% (active).

And the growth inhibition [2]?
Its growth inhibition is 95% (active).

What about the growth inhibition (at 50.0 µM) of the same compound?
The growth inhibition was 89.8% (active).
